Reference: paper PMC9911399, “Two distinct binding modes provide the RNA-binding protein RbFox with extraordinary sequence specificity”
Numbering of substitutions follows the chain as printed; changes in the protein carry UniProt numbers. Whole data set: some 16,000 sequences, median “ka relative to ugcaugu” near 0.096, cut for the highest 2% near 0.35. Shown is part of a subset that was picked to be rich in the highest values.

T1: RBFOX1 RRM RbFoxmut (Fox-RRM*) (Homo sapiens, UniProt Q9NWB1 109-208, R118D;E147R;N151S;E152T)
T1 sequence: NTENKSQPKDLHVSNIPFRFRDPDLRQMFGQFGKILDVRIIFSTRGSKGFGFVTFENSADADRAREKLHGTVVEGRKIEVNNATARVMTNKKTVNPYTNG

B1: AGAUCGU (DNA:RNA)
RNA: GGGAGACCGGAAUUCAGAUUGUCCAGAUCGUUUAAAUCCCGUCGUAGCCACCA
DNA 1: CAATCTGAATTCCGGTCTCCC
DNA 2: TGGTGGCTACGACGGGATT
B2: GGGAUUG (DNA:RNA)
RNA: B1 RNA with A25G, A27G, U28A, C29U, G30U, U31G
DNA 1: CAATCTGAATTCCGGTCTCCC
DNA 2: TGGTGGCTACGACGGGATT
B3: CGAUAUG (DNA:RNA)
RNA: B1 RNA with A25C, C29A, G30U, U31G
DNA 1: CAATCTGAATTCCGGTCTCCC
DNA 2: TGGTGGCTACGACGGGATT
B4: GGAUCGU (DNA:RNA)
RNA: B1 RNA with A25G
DNA 1: CAATCTGAATTCCGGTCTCCC
DNA 2: TGGTGGCTACGACGGGATT
B5: GGAUAUG (DNA:RNA)
RNA: B1 RNA with A25G, C29A, G30U, U31G
DNA 1: CAATCTGAATTCCGGTCTCCC
DNA 2: TGGTGGCTACGACGGGATT
B6: CGAUCGU (DNA:RNA)
RNA: B1 RNA with A25C
DNA 1: CAATCTGAATTCCGGTCTCCC
DNA 2: TGGTGGCTACGACGGGATT
B7: GUAUAUG (DNA:RNA)
RNA: B1 RNA with A25G, G26U, C29A, G30U, U31G
DNA 1: CAATCTGAATTCCGGTCTCCC
DNA 2: TGGTGGCTACGACGGGATT
B8: GGGAUCG (DNA:RNA)
RNA: B1 RNA with A25G, A27G, U28A, C29U, G30C, U31G
DNA 1: CAATCTGAATTCCGGTCTCCC
DNA 2: TGGTGGCTACGACGGGATT
B9: CGGAUCG (DNA:RNA)
RNA: B1 RNA with A25C, A27G, U28A, C29U, G30C, U31G
DNA 1: CAATCTGAATTCCGGTCTCCC
DNA 2: TGGTGGCTACGACGGGATT
B10: GUGAGUC (DNA:RNA)
RNA: GGGAGACCGGAAUUCAGAUUGUCCGUGAGUCUUAAAUCCCGUCGUAGCCACCA
DNA 1: CAATCTGAATTCCGGTCTCCC
DNA 2: TGGTGGCTACGACGGGATT
B11: UUCUCUG (DNA:RNA)
RNA: B1 RNA with A25U, G26U, A27C, G30U, U31G
DNA 1: CAATCTGAATTCCGGTCTCCC
DNA 2: TGGTGGCTACGACGGGATT
B12: UUAUUAA (DNA:RNA)
RNA: B1 RNA with A25U, G26U, C29U, G30A, U31A
DNA 1: CAATCTGAATTCCGGTCTCCC
DNA 2: TGGTGGCTACGACGGGATT
B13: UCGAGUG (DNA:RNA)
RNA: B10 RNA with G25U, U26C, C31G
DNA 1: CAATCTGAATTCCGGTCTCCC
DNA 2: TGGTGGCTACGACGGGATT
B14: CUUGCGU (DNA:RNA)
RNA: B1 RNA with A25C, G26U, A27U, U28G
DNA 1: CAATCTGAATTCCGGTCTCCC
DNA 2: TGGTGGCTACGACGGGATT
B15: AGCACGA (DNA:RNA)
RNA: B1 RNA with A27C, U28A, U31A
DNA 1: CAATCTGAATTCCGGTCTCCC
DNA 2: TGGTGGCTACGACGGGATT
B16: CUGCUGC (DNA:RNA)
RNA: B10 RNA with G25C, A28C, G29U, U30G
DNA 1: CAATCTGAATTCCGGTCTCCC
DNA 2: TGGTGGCTACGACGGGATT
B17: UGCUUGC (DNA:RNA)
RNA: B1 RNA with A25U, A27C, C29U, U31C
DNA 1: CAATCTGAATTCCGGTCTCCC
DNA 2: TGGTGGCTACGACGGGATT
B18: CUGCUUG (DNA:RNA)
RNA: B10 RNA with G25C, A28C, G29U, C31G
DNA 1: CAATCTGAATTCCGGTCTCCC
DNA 2: TGGTGGCTACGACGGGATT
B19: CCCCUGC (DNA:RNA)
RNA: B1 RNA with A25C, G26C, A27C, U28C, C29U, U31C
DNA 1: CAATCTGAATTCCGGTCTCCC
DNA 2: TGGTGGCTACGACGGGATT
B20: UGCUGCU (DNA:RNA)
RNA: B1 RNA with A25U, A27C, C29G, G30C
DNA 1: CAATCTGAATTCCGGTCTCCC
DNA 2: TGGTGGCTACGACGGGATT
B21: UGCUUGU (DNA:RNA)
RNA: B1 RNA with A25U, A27C, C29U
DNA 1: CAATCTGAATTCCGGTCTCCC
DNA 2: TGGTGGCTACGACGGGATT

biological target: T1, RBFOX1 RRM RbFoxmut (Fox-RRM*); assay: EMSA; HiTS-Eq, 1 nM pool, 10 min; buffer printed only for the single-RNA assays: 10 mM Tris pH 7.5, 150 mM NaCl, 3.4 mM EDTA, 0.001% NP-40, 30 C; details: tags: His6 N-terminal (pET28a); label: 5' 32P
How it was run: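 Relative association constants, normalised to the cognate motif, were derived by comparing read counts of each RNA species with those of the control reaction. The RNA sequenced was the free fraction, separated by 8% native PAGE after a 10 min equilibration in 50 µL of 1 nM 5′-radiolabelled RNA (7 randomized nucleotides) with increasing concentrations of purified wild-type or mutant RbFox RRM.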

Row | Binder | binding signal
1 | B1 | 0.105 KA relative to UGCAUGU
2 | B2 | 0.282 KA relative to UGCAUGU
3 | B3 | 0.159 KA relative to UGCAUGU
4 | B4 | 0.354 KA relative to UGCAUGU
5 | B5 | 0.496 KA relative to UGCAUGU
6 | B6 | 0.118 KA relative to UGCAUGU
7 | B7 | 0.199 KA relative to UGCAUGU
8 | B8 | 0.369 KA relative to UGCAUGU
9 | B9 | 0.331 KA relative to UGCAUGU
10 | B10 | 0.138 KA relative to UGCAUGU
11 | B11 | 0.0908 KA relative to UGCAUGU
12 | B12 | 0.0751 KA relative to UGCAUGU
13 | B13 | 0.167 KA relative to UGCAUGU
14 | B14 | 0.154 KA relative to UGCAUGU
15 | B15 | 0.141 KA relative to UGCAUGU
16 | B16 | 0.126 KA relative to UGCAUGU
17 | B17 | 0.264 KA relative to UGCAUGU
18 | B18 | 0.423 KA relative to UGCAUGU
19 | B19 | 0.0955 KA relative to UGCAUGU
20 | B20 | 0.12 KA relative to UGCAUGU
21 | B21 | 0.428 KA relative to UGCAUGU
